Consider 22 sequences from the supplement of paper PMC6555819.

The test system of this experiment is RARg:RXRa (NR concentration 270 nM, RXRa partner concentration 90 nM). As to the kind of experiment: PBM binding z-score (relative to random genomic background probes); higher = stronger binding; sequences stand for … in GC…GCGATTGACAGCGTAGAATGAAGG
In outline:
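The probes on custom Agilent 4×180K protein-binding microarrays were double-stranded, with 34-nt variable regions bearing direct-repeat seeds, single-nucleotide variants, half-site ablations and random human genomic background sequences. Incubation lasted 1 h with ligand-free nuclear receptor dimers in PBS pH 7.4, 2% milk, 0.02% Triton X-100, 1 mM DTT, 0.2 mg/mL BSA and 0.4 mg/ml salmon testes DNA. Antibodies against each partner (one per run) detected bound dimers, and fluorescence scans were regression-normalized. Binding z-scores take the random background probes as reference.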
GATACAGGGTCAGCTAGAGTCCAGAGTATGGAAA came in with a PBM binding z-score of 5.59. Consider AGGATGAGGTTAAGATCAGGGAAACAGAATACAT, for which the PBM binding z-score came out at 2.1. The sequence CCGAGTAGGTTATGGGGCATTCGGGCAACGGTGA came in with a PBM binding z-score of 0.533. The value for TCATAAAGGTAAACAGGTGAAAGTCCGTAAGTTA was 1.34; that for ACAGACAGGGGAGTGAAGGTAACTCAGCTGGACG was -0.128. For the sequence CATACAGGGTCAGCTAGGCGAGAGTAGGGACGGC, the PBM binding z-score is 4.39. For GCGACTGGGGCAAATCAGGTTACCATAAGGTTGG the value was 0.714; for ACTAGCAGGCCAAGTTTGGTTCACTCAAACAAAG, 0.163; for CCTAGTTTGTCAAGGTCACACACGCTATAGGTAC, 4.51. The value for CCTACTGGGCCAAAAGTCATTGATTCCAATGCTC was 0.13; that for TCTAGTTGGGCAAAGGTCACACACTCGAAATGCG was 6.49; that for TCTCGGAGGACACGAAGCTCAGAGCTTTCCAGAG was 0.265. For ATCTCTAGGTAACCAAGTTCAATGAATGCCGAAC the value was 0.955.

Sequence ACTATTAGTTGACTTAGTGCAACCGATACGACGC came in with a PBM binding z-score of 0.552.

As to CTCGACAGGTCGTGCTCAGGTGAGTATACCAAAC, the PBM binding z-score was determined as 2.21. For TCTTGTAAATCAGCAGGTTAAGAAAGCTGGCCAA the value was -0.0885. CCGACTGGGGCAGAAAGGTTAACATACCATCCGG registered a PBM binding z-score of 1.95. CCTACTGGGCCATTCAGAGGTCTTTGATCATATG returned a PBM binding z-score of 0.221. For CCTCGGAGGACCACAGGAGGTCAGAGCTGCCAGA the value was 2.2; for ATCTCTAGGTAAAGAGAGTTCAGTGAATGCAAAT, 0.963; for TCTTGGAGATCAACAGGAGGTTAAGAAAGATCGA, 1.9. For CCTCGGAGGAAAGAAGGTCAGAGCTGTCCGCTTT the value was 1.88.
